Source: PubChem BioAssay (EPA / NIEHS)
Inconclusive results are not listed. Calls of active or inactive are those of the source. The calls were made as follows, unless noted: active = hit-call score of the fitted dose curve at least 0.9, where 1 is the maximum; inactive = score below 0.9.

Experiments:
[1] = ATG_PXRE_CIS: Attagene CIS-FACTORIAL HepG2 Assay for human Pregnane X Receptor Element (PXRE) (AID 2282957); conditions: HepG2 Attagene CIS-FACTORIAL PXRE reporter, mRNA; actives raise or lower the signal
Summary of the method: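 HepG2 cells transiently transfected with cis-element-driven multiplexed reporter units; after 24 h chemical exposure, reporter mRNA measured by RT-PCR, 6-FAM labelling, HpaI digestion and capillary electrophoresis. Bidirectional fitting relative to DMSO.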

[2] = ATG_RORE_CIS: Attagene CIS-FACTORIAL HepG2 Assay for human RAR-related Orphan Receptor Element (RORE) (AID 2282959); conditions: HepG2 Attagene cis-factorial RORE reporter, mRNA; actives raise or lower the signal
Summary of the method: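 A 24-hour exposure of transfected HepG2 hepatoma cells precedes RNA isolation and reporter RT-PCR. Labeled products are digested with HpaI and resolved by capillary electrophoresis, with gain or loss of signal scored relative to DMSO.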

[3] = ATG_Sox_CIS: Attagene CIS-FACTORIAL HepG2 Assay for human SRY-box transcription factor (SOX) (AID 2282960); conditions: HepG2 Attagene cis-factorial SOX reporter, mRNA; actives raise or lower the signal
Summary of the method: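 HepG2, cis reporter units, 24 h exposure. Reporter mRNA: RT-PCR → FAM labelling → HpaI → CE fluorescence. Bidirectional fit vs DMSO.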

[4] = molecular target: Transcription factor Sp1 (Homo sapiens) (UniProt P08047); test: ATG_Sp1_CIS: Attagene CIS-FACTORIAL HepG2 Assay for human Specificity Protein 1 (Sp1) (AID 2282961); conditions: HepG2 Sp1 cis-reporter transcription, actives raise or lower the signal
Summary of the method: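 Liver-derived HepG2 cells, cis-element reporter library, 24 h treatment; RNA isolated, cDNA amplified with reporter-specific primers, FAM-labeled fragments sized on capillary analyzer. DMSO baseline, bidirectional curve fit.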

[5] = ATG_SREBP_CIS: Attagene CIS-FACTORIAL HepG2 Assay for human Sterol Regulatory Element Binding (SREBP) (AID 2282962); conditions: HepG2 Attagene cis-factorial SREBP reporter, mRNA; actives raise or lower the signal
Summary of the method: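 mRNA induction of transfected cis-promoter reporters in HepG2 cells, 24 h post-dose. Detection: RT-PCR with 6-FAM-labelled products, HpaI digest, capillary electrophoresis. DMSO served as negative control and baseline.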

[6] = molecular target: Signal transducer and activator of transcription 3 (Homo sapiens) (UniProt P40763); test: ATG_STAT3_CIS: Attagene CIS-FACTORIAL HepG2 Assay for human Signal Transducer and Activator of Transcription 3 (STAT3) (AID 2282963); conditions: HepG2, Attagene cis-factorial STAT3 reporter transcription; actives raise or lower the signal
Summary of the method: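 Values derive from bidirectional fits relative to DMSO of reporter mRNA levels, measured by RT-PCR with capillary electrophoresis, in HepG2 cells carrying transiently transfected cis-regulated reporter units and exposed 24 h.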

[7] = ATG_TA_CIS: Attagene CIS-FACTORIAL HepG2 Assay for human TA Basal Promoter (AID 2282964); conditions: HepG2 Attagene CIS-factorial TA basal promoter reporter; actives raise or lower the signal
Summary of the method: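 HepG2 cells transiently transfected with multiple reporter units under cis promoter elements, reporting endogenous transcription factor activity; this endpoint tracks the TA basal promoter as background control. Reporter mRNA after 24 h dosing measured by RT-PCR/capillary electrophoresis; bidirectional fits versus DMSO.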

[8] = ATG_TCF_b_cat_CIS: Attagene CIS-FACTORIAL HepG2 Assay for human T-Cell-Factor with beta-catenin (TCF/b-cat) (AID 2282965); conditions: HepG2 TCF/beta-catenin cis-reporter transcription, actives raise or lower the signal
Summary of the method: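 Cells of the HepG2 line carry transiently transfected reporter units whose promoters respond to endogenous factors. Twenty-four hours post-dosing, reporter mRNA induction is measured by fluorescent RT-PCR and capillary electrophoresis, with DMSO as baseline.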

[9] = ATG_TAL_CIS: Attagene CIS-FACTORIAL HepG2 Assay for human TAL Basal Promoter (AID 2282966); conditions: HepG2 Attagene cis-factorial TAL promoter reporter; actives raise or lower the signal;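 also: background control endpoint measuring basal TAL promoter reporter mRNA not a specific factor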
Summary of the method: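 HepG2 cells transiently transfected with multiplexed cis-promoter reporter units, dosed 24 h. Reporter mRNA quantified by RT-PCR, 6-FAM labelling, HpaI digestion and capillary electrophoresis; TAL basal promoter serves as background control, fitted bidirectionally versus DMSO.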

[10] = ATG_VDRE_CIS: Attagene CIS-FACTORIAL HepG2 Assay for human Vitamin D Receptor Element (VDRE) (AID 2282968); conditions: HepG2 VDRE cis-reporter transcription, actives raise or lower the signal
Summary of the method: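 Cell-based multiplexed reporter format in human liver HepG2 cells, 24 h post-dose. Fluorescence from capillary electrophoresis of reporter cDNA gives the signal, with DMSO as negative control and baseline.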

[11] = molecular target: X-box-binding protein 1 (Homo sapiens) (UniProt P17861); test: ATG_Xbp1_CIS: Attagene CIS-FACTORIAL HepG2 Assay for human X-box Binding Protein 1 (XBP1) (AID 2282972); conditions: HepG2 XBP1 cis-element reporter, Attagene multiplex; actives raise or lower the signal
Summary of the method: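 Fluorescence-labelled cDNA fragments from reporter transcripts, separated by capillary electrophoresis, give the signal. Source: HepG2 cells transfected with promoter-driven reporter units, harvested 24 h post-dose. DMSO served as reference for bidirectional curve fitting.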

[12] = ATG_PPRE_CIS: Attagene CIS-FACTORIAL HepG2 Assay for human Peroxisome Proliferator-activated Response Element (PPRE) (AID 2282958); conditions: HepG2 PPRE cis-element reporter, Attagene transcription factor profiling; actives raise or lower the signal
Summary of the method: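 PPRE activity in HepG2: transient cis-reporter transfection, 24 h compound incubation, reporter mRNA by RT-PCR and CE fluorescence; gain/loss fitted against DMSO.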

[13] = ATG_TGFb_CIS: Attagene CIS-FACTORIAL HepG2 Assay for human Transforming Growth Factor (TGF) (AID 2282967); conditions: HepG2 Attagene CIS TGFb reporter, mRNA transcription; actives raise or lower the signal
Summary of the method: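 HepG2 cells transiently transfected with cis-promoter-driven multiple reporter units measure endogenous TF activity; reporter mRNA quantified at 24 h by RT-PCR, FAM labeling, HpaI digestion and capillary electrophoresis. Bidirectional fit vs DMSO.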

[14] = molecular target: Steroid hormone receptor ERR1 (Homo sapiens) (UniProt P11474); test: ATG_ERRa_TRANS: Attagene TRANS-FACTORIAL HepG2 Assay for human Estrogen-Related Receptor alpha (ERRa) (AID 2282971; active = hit-call score of the fitted dose curve at least 0.9, where 1 is the maximum); conditions: HepG2 Attagene TRANS reporter, ERRa transactivation
Summary of the method: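 HepG2 cells transiently transfected with GAL4-UAS reporter units and chimeric NR-Gal4 constructs; after 24 hour compound incubation, reporter mRNA quantified by RT-PCR, fluorescent labelling and capillary electrophoresis, gain of signal versus DMSO.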

[15] = molecular target: Estrogen-related receptor gamma (Homo sapiens) (UniProt P62508); test: ATG_ERRg_TRANS: Attagene TRANS-FACTORIAL HepG2 Assay for human Estrogen-Related Receptor gamma (ERRg) (AID 2282977; active = hit-call score of the fitted dose curve at least 0.9, where 1 is the maximum;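 also: hits increase reporter signal over DMSO so potencies reflect activators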); conditions: HepG2 Attagene TRANS reporter, ERRg transactivation
Summary of the method: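 Transient HepG2 transfectants, 24 h compound exposure, GAL4-UAS reporter mRNA by RT-PCR/6-FAM labelling/capillary electrophoresis; positive direction vs DMSO.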

[16] = ATG_GAL4_TRANS: Attagene TRANS-FACTORIAL HepG2 Assay for GAL4 (Internal Marker) (AID 2282976; active = hit-call score of the fitted dose curve at least 0.9, where 1 is the maximum); conditions: HepG2 Attagene TRANS GAL4 internal marker reporter
Summary of the method: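 Background-control readout: GAL4-UAS reporter transcript in transiently transfected HepG2 cells after 24 h compound exposure. Measured by RT-PCR, 6-FAM primer extension, HpaI digest and capillary electrophoresis; gain-of-signal fit versus DMSO.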

[17] = ATG_M_19_TRANS: Attagene TRANS-FACTORIAL HepG2 Assay for M19 Transcription Factor (Internal Marker) (AID 2282974; active = hit-call score of the fitted dose curve at least 0.9, where 1 is the maximum); conditions: HepG2 Attagene TRANS-FACTORIAL M19 internal marker reporter
Summary of the method: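 Transfected HepG2 (GAL4-UAS MRTUs), 24 h compound, TriZol RNA, DNase-treated RT, reporter PCR, FAM label, HpaI digest, CE fluorescence; gain vs DMSO.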

[18] = molecular target: Estrogen receptor (Homo sapiens) (UniProt P03372); test: ATG_ERa_TRANS: Attagene TRANS-FACTORIAL HepG2 Assay for human Estrogen Receptor alpha (ERa) (AID 2282970; active = hit-call score of the fitted dose curve at least 0.9, where 1 is the maximum); conditions: HepG2 Attagene TRANS ERa GAL4 reporter, mRNA
Summary of the method: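 HepG2 cells transiently transfected with multiplexed GAL4-UAS reporter units read out chimeric NR-Gal4 activity. After 24 h compound exposure, reporter mRNA was quantified by RT-PCR, 6-FAM labeling, HpaI digestion and capillary electrophoresis, relative to DMSO.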

Measured: AC50

Sequence of X-box-binding protein 1 (Homo sapiens) (P17861 whole entry, looked up, the tested form may be a part): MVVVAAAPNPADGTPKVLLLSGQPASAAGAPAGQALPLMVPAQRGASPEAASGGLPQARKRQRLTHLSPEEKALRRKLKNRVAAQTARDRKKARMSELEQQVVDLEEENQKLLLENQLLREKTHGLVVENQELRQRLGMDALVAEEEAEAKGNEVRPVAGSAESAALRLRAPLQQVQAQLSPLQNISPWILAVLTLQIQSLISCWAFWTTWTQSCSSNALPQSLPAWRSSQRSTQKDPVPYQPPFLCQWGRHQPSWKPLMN
Sequence of Signal transducer and activator of transcription 3 (Homo sapiens) (P40763 whole entry, looked up): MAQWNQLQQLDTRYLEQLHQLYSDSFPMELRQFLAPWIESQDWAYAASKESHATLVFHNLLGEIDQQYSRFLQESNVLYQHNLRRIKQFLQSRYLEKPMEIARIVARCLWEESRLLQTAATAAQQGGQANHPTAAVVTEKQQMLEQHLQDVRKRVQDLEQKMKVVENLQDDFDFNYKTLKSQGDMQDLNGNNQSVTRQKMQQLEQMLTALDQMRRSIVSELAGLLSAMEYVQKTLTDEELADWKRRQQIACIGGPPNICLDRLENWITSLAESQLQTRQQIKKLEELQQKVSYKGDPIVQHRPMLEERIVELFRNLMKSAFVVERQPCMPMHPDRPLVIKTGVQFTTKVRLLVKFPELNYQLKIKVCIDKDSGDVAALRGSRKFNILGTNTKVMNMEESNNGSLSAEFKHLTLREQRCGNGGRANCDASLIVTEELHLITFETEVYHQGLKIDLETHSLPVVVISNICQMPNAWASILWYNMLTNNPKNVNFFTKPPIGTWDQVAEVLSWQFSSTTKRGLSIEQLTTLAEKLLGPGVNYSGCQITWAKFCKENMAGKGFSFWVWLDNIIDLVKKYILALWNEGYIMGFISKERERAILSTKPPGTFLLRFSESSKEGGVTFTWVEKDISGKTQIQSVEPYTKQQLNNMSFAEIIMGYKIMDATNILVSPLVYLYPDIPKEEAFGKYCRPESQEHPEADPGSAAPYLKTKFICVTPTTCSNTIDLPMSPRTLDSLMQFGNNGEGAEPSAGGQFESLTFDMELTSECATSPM
Sequence of Transcription factor Sp1 (Homo sapiens) (P08047 whole entry, looked up, the tested form may be a part): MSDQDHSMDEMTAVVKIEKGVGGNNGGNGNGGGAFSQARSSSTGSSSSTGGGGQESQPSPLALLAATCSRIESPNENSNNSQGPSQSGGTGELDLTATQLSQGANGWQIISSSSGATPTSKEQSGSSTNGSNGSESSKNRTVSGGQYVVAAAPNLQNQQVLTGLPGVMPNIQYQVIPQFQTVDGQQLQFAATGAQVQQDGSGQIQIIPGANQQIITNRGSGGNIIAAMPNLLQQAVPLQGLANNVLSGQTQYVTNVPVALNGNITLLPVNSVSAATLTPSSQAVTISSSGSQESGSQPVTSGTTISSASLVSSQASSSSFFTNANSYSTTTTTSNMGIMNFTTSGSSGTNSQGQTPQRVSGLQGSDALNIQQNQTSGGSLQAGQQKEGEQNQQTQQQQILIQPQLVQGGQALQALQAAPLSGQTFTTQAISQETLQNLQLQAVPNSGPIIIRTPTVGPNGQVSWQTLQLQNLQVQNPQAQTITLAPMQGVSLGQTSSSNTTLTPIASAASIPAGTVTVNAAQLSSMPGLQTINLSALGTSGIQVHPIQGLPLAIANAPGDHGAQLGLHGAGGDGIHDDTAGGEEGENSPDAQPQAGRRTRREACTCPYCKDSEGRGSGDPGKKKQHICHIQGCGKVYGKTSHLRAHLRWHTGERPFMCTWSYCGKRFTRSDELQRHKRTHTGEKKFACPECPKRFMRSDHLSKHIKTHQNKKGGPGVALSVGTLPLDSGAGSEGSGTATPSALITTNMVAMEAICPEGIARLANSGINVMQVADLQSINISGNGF
Sequence of Steroid hormone receptor ERR1 (Homo sapiens) (P11474 whole entry, looked up, the tested form may be a part): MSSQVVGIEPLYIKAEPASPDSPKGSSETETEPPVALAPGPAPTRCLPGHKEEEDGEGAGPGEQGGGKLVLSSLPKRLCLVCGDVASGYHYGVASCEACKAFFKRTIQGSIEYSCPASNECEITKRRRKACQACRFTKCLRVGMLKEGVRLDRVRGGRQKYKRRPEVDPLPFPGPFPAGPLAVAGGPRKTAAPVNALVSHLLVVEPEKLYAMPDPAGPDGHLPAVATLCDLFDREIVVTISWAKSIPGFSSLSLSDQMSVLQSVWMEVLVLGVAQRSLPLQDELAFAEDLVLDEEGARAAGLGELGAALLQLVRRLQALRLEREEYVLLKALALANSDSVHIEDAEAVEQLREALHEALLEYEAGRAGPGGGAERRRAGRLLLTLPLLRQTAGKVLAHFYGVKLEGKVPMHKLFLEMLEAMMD
Sequence of Estrogen-related receptor gamma (Homo sapiens) (P62508 whole entry, looked up, the tested form may be a part): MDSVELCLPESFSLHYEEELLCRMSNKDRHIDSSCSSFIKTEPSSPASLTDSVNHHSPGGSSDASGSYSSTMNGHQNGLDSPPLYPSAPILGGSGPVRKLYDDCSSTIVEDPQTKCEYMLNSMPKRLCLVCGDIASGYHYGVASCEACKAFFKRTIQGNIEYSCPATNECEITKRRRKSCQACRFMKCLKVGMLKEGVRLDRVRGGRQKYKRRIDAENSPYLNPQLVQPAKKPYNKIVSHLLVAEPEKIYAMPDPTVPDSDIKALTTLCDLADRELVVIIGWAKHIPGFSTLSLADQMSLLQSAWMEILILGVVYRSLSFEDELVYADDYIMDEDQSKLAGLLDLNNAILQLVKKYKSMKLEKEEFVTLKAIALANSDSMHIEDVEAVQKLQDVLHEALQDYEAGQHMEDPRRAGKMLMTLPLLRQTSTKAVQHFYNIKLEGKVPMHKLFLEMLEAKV
Sequence of Estrogen receptor (Homo sapiens) (P03372 whole entry, looked up, the tested form may be a part): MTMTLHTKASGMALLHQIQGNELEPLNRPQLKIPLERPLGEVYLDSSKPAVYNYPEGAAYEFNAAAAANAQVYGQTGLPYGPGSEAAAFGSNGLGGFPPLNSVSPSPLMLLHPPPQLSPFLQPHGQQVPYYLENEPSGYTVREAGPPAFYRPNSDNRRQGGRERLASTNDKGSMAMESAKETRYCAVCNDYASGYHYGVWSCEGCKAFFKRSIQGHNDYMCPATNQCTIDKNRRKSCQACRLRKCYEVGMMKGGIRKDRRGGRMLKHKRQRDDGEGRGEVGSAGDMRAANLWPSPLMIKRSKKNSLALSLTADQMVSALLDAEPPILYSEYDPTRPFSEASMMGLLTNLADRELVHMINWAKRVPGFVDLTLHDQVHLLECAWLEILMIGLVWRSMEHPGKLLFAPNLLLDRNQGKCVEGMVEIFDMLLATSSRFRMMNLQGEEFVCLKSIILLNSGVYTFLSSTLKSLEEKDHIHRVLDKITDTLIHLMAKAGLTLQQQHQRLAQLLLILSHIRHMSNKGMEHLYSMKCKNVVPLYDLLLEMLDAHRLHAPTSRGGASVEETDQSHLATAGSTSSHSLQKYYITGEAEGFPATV

CC[C@H]1OC(=O)[C@H](C)[C@@H](O[C@H]2C[C@@](C)(OC)[C@@H](O)[C@H](C)O2)[C@H](C)[C@@H](O[C@@H]2O[C@H](C)C[C@H](N(C)C)[C@H]2O)[C@](C)(O)C[C@@H](C)C(=O)[C@H](C)[C@@H](O)[C@]1(C)O
not listed: [12] | [13] | [14] | [15] | [16] | [17] | [18]
inactive: all other assays above

O=C(CCCCCCCCc1cccnc1)N1CCC(C=C(c2ccccc2)c2ccccc2)CC1
inactive: [3] | [9] | [13] | [14]
active: [1] 0.438 µM | [12] 1.07 µM | [4] 8.56 µM | [5] 8.12 µM | [6] 19.5 µM | [7] 16.1 µM | [8] 8.08 µM | [10] 1.85 µM | [11] 3.5 µM

COC(=O)CC(=O)OC
not listed: [2] | [14] | [15] | [16] | [17] | [18]
inactive: all other assays above

Cc1[nH]cnc1C[C@H]1CCc2c(C)c3ccccc3n2C1=O
active: [1] 7.57 µM | [2] 18.9 µM | [7] 29.7 µM | [8] 15.8 µM | [9] 40.8 µM | [10] 29.7 µM | [11] 20.4 µM
inactive: [3] | [4] | [5] | [6] | [13] | [15]

CC(=O)OC[C@H]1O[C@@](COC(C)=O)(O[C@H]2O[C@H](COC(C)=O)[C@@H](OC(C)=O)[C@H](OC(C)=O)[C@H]2OC(C)=O)[C@@H](OC(C)=O)[C@@H]1OC(C)=O
active: [1] 20.1 µM
not listed: [12] | [14] | [15] | [17] | [18]
inactive: all other assays above

Nc1cccc(N)c1
not listed: [12] | [14] | [15] | [16] | [18]
inactive: all other assays above

CC(O)CN(CCN(CC(C)O)CC(C)O)CC(C)O (stereo unspecified)
not listed: [1] | [14] | [15] | [16] | [18]
inactive: all other assays above

CC[C@H](C)C(=O)O[C@H]1C[C@@H](C)C=C2C=C[C@H](C)[C@H](CC[C@@H]3C[C@@H](O)CC(=O)O3)[C@H]21
active: [5] 1.36 µM | [10] 4.47 µM
not listed: [1] | [14] | [15] | [16]
inactive: all other assays above

COCCOCCOCCOC
not listed: [12] | [14] | [15] | [18]
inactive: all other assays above
